Test results as given in PubChem BioAssay (NCATS).
Results filed as inconclusive are left out. Calls of active or inactive are those of the source. The call rests on the fitted dose curve; in most records, active means well fitted curve in the direction sought with a large enough effect; inconclusive means small, poorly fitted or top-dose-only effect, or another doubt; inactive means no such curve, though single readings can be large; an effect the other way counts as inactive or inconclusive.

Assays:
[1] = G06 Cancer Cell Toxicity qHTS against the NCATS CANVASS Library (AID 1347368); further: series mostly up to about 46 µM; nearly all actives have a fitted effect of over 60% in size
Outline: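 Cells were plated at 500 per well, then compounds were added over an 11-point range. After 72 hr at 37C, CellTiterGlo was added and luminescence measured as ATP content.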

[2] = MCF7 Cancer Cell Toxicity qHTS against the NCATS CANVASS Library (AID 1347369); further: series mostly up to about 46 µM
Outline: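 Cytotoxicity is measured by ATP content: MCF7 cells at 500 per well receive an 11-point compound series and, after 72 hr at 37C, are lysed with CellTiterGlo for luminescence.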

[3] = qHTS for ATAD5 Antagonist screened against the NCATS CANVASS Library (AID 1347370);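 further: HEK293T cells carrying an ATAD5 luciferase reporter co-treated with 10 µM 5-fluorouridine; series mostly up to about 46 µM; nearly all actives have a fitted effect of over 65% in size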
Outline: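 Compounds (11-point) co-dosed with 10 µM 5-FUrd for 16 h at 37 °C onto HEK293T-ATAD5 luciferase reporter cells. Viability measured by CellTiter-Fluor fluorescence, then ATAD5 reporter signal by luminescence.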

[4] = J3T Cancer Cell Toxicity qHTS against the NCATS CANVASS Library (AID 1347371);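 further: J3T is a canine glioma cancer cell line seeded at 500 cells per well; series mostly up to about 46 µM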
Outline: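 Luminescence from CellTiterGlo, reporting cellular ATP, serves as the viability measure after 72 hr compound treatment of J3T canine glioma cells seeded at 500 cells/well.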

[5] = target: Nuclear receptor subfamily 1 group I member 3 (Homo sapiens) (UniProt Q14994); experiment: qHTS for Constitutive Androstane Receptor (CAR) Antagonist screened against the NCATS CANVASS Library (AID 1347372);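 further: cells stimulated with 50 nM CITCO agonist so inhibition reflects antagonism; luciferase from CYP2B6 promoter reporter driven by hCAR in HepG2 cells; series mostly up to about 46 µM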
Chain of Nuclear receptor subfamily 1 group I member 3 (Homo sapiens) (Q14994 whole entry, looked up): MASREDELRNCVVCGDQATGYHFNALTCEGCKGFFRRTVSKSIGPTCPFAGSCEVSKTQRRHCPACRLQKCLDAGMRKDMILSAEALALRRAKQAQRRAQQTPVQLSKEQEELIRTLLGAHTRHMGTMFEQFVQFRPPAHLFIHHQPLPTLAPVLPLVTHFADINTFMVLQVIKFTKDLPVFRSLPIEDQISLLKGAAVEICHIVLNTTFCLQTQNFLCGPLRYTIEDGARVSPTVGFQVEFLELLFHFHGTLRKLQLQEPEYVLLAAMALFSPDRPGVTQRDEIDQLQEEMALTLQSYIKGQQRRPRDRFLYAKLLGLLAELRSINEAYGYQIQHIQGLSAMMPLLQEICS
Outline: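 Cells were seeded and left 4hr to attach, then received compound at 11 concentrations and 50 nM CITCO. Following 24hr incubation, fluorescence viability and luciferase luminescence were read sequentially.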

[6] = target: Nuclear receptor subfamily 1 group I member 3 (Homo sapiens) (UniProt Q14994); experiment: qHTS for Constitutive Androstane Receptor (CAR) Agonist screened against the NCATS CANVASS Library (AID 1347373);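 further: every well also contained 1.5 µM PK11195 alongside the test compound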
Outline: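 Cells were plated and allowed to attach for 4hr, then dosed with compound in an 11-point series alongside 1.5uM PK11195. After 24hr at 37C, viability was measured fluorometrically and CAR-driven CYP2B6 reporter luminescence was recorded.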

[7] = qHTS for Hypoxia signaling pathway (HIF-1) antagonists against the NCATS CANVASS Library (AID 1347374);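 further: HRE-bla ME-180 cells stimulated with cobalt chloride to stabilize HIF-1alpha; series mostly up to about 38 µM; nearly all actives have a fitted effect of over 60% in size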
Outline: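 Antagonism scored as loss of CoCl2-driven (60 uM stock added) HRE beta-lactamase signal, read by CCF4 FRET at 460/530 nm. Compounds were tested in an 11-point series on ME-180 reporter cells for 17 hrs at 37C, with parallel CellTiter-Glo cytotoxicity.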

[8] = 10-beta competent E. coli microbial cell viability qHTS against the NCATS CANVASS Library (AID 1347376); further: series mostly up to about 46 µM
Outline: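 Bacterial suspension diluted to 0.2 OD was dosed with compounds, 11-point series, then held overnight at 37C. BacTiter-Glo reagent was added, and after 20 min at room temperature ATP-dependent luminescence was measured.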

[9] = DH5-alpha competent E. coli microbial cell viability qHTS against the NCATS CANVASS Library (AID 1347377); conditions: outcome: dose series up to 46.1 µM unless noted
Outline: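 Bacteria were dispensed at 0.2 OD, then compounds were pin-transferred. Plates were incubated overnight at 37C, after which BacTiter-Glo was added and luminescence measured 20 min later.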

[10] = qHTS for H2AX Agonists against the NCATS CANVASS Library (AID 1347378);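 further: phospho-H2AX S139 level in CHO-K1 lysates by TR-FRET emission ratio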
Outline: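 Following overnight seeding, CHO-K1 cells are incubated with a concentration series of compound for 3 hr at 37C (final DMSO 0.76%). Cells are then lysed, detection antibodies added, and emission ratio 665/620 nm recorded after 24 hr at room temperature.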

[11] = qHTS for Inflammasome Signaling Inhibitors: IL-1-beta AlphaLISA screen against the NCATS CANVASS Library (AID 1347379);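 further: human THP-1 cells primed with LPS then triggered with ATP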
Outline: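 Secreted IL-1B from human THP-1 cells quantified by AlphaLISA 16 hr after compound addition (final up to 57.5 uM). A 1 hr compound pretreatment preceded inflammasome activation with 250 ng/mL LPS plus 1.25 mM ATP (final).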

[12] = qHTS for Antimalaria activity screened against the NCATS CANVASS Library (AID 1347380); further: potency means the concentration at half of the fitted maximal effect; nearly all actives have a fitted effect of over 40% in size
Outline: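 Compounds are titrated over 11 concentrations onto Dd2 parasite cultures (0.3% parasitemia, 2.5% hematocrit). Growth over 72 h at 37C in low oxygen is measured as SYBR Green DNA fluorescence after lysis.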

[13] = Inflammasome Signaling qHTS Counterscreen: IL-1-beta AlphaLISA counterscreen against the NCATS CANVASS Library (AID 1347381);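 further: cell-free check with purified IL-1β in medium and no THP-1 cells; series mostly up to about 57 µM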
Outline: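 Purified IL-1-beta (4 pg/well) + compound, 11-pt conc. series; acceptor beads 6 ug/mL + biotin-Ab 0.6 nM final, 1 h RT; SA-donor 24 ug/ml final, 30 min dark RT; read ex 680/em 615.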

[14] = Cytotoxicity qHTS for assessment of Hepg2 cells membrane integrity screened against the NCATS CANVASS Library (AID 1347387)
Outline: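 Cells were seeded at 2000 per well and left overnight to attach. Compounds were pin-transferred to give 0.59 nM - 46 uM in an 11-point series and incubated 5 hr at 37C. CytoTox-ONE reagent was added and, after 10 min at room temperature, fluorescence (ex 560, em 590 nm) was read.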

[15] = qHTS for Activators of p53 Stress Response Pathway screened against the NCATS CANVASS Library (AID 1347388)
Outline: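 p53RE-bla HCT-116 cells (4000/well) were plated 5 h at 37C, exposed to compounds for 16 h at 37C over an 11-point concentration series, then loaded with CCF4 for 2 h at room temperature; 460/530 nm emission ratio read.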

[16] = qHTS assay for small molecule disruptors of mitochondrial membrane potential screened against the NCATS CANVASS Library (AID 1347389); further: series mostly up to about 46 µM; nearly all actives have a fitted effect of over 60% in size
Outline: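 Mitochondrial depolarization in HepG2 cells is scored as a falling aggregate-to-monomer fluorescence ratio after 1 hr compound exposure and 30 min staining with Mito-MPS dye at 37C, each compound tested as an 11-point titration.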

[17] = qHTS for activators of Nrf2/ARE signaling pathway screened against the NCATS CANVASS Library (AID 1347391); further: nearly all actives have a fitted effect of over 60% in size
Outline: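 Beta-lactamase reporter signal, read as 460 and 530 nm emission under 405 nm excitation after 2 h CCF4 loading, reflected ARE activation in HepG2 cells treated 16 h with an 11-point series.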

[18] = qHTS for activators of dead-cell proteases activity screened against the NCATS CANVASS Library (AID 1347392);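 further: luminescence from protease leaking out of membrane-damaged cells cleaving impermeant substrate; rising signal means more cytotoxicity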
Outline: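 Cytotoxicity in HepG2 cells was assessed by released protease cleaving AAF-aminoluciferin, with luminescence as signal. Exposure lasted 5 h at 37C across an 11-point series.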

[19] = qHTS for inhibitors of ER calcium dysfunction: SERCaMP assay screened against the NCATS CANVASS Library (AID 1347393);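 further: series mostly up to about 77 µM; lower secreted reporter signal means inhibitor of ER calcium depletion; nearly all actives have a fitted effect of over 40% in size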
Outline: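 qHTS in SH-SY5Y reporter cells: 16 h compound pretreatment, 4 h thapsigargin, then secreted Gaussia luciferase measured by luminescence.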

[20] = Vero-766 cells viability qHTS against the NCATS CANVASS Library: Counterscreen for Zika virus inhibition assay (AID 1347394)
Outline: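 This cytotoxicity counterscreen uses African green monkey Vero 766 cells in the absence of Zika virus. Compounds are incubated with cells for 72 h, and ATP-based luminescence reports viability.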

[21] = qHTS for inhibitors of Wild type Zika virus screened against the NCATS CANVASS Library (AID 1347396);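 further: ATP luminescence of surviving cells so rescue from viral cell killing; series mostly up to about 46 µM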
Outline: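 Luminescent CellTiter Glo read-out of virus-induced cytotoxicity, 72 h post-infection, in Vero 766 cells. Compounds were tested at 11 concentrations; uninfected, vehicle-treated wells defined 100% inhibition.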

[22] = Viability qHTS for inhibitors of the SERCaMP assay screened against the NCATS CANVASS Library (AID 1347400); further: series mostly up to about 92 µM; nearly all actives have a fitted effect of over 70% in size
Outline: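 Seed SH-SY5Y-GLuc SERCaMP MJH297 cells at 1000 per well, incubate 4 h, add compounds across an 11-point range, incubate 48 h at 37C, then add CellTiter-Glo and read luminescence.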

[23] = Redox Reaction Profiling qHTS: Assay Interference Panel against the NCATS CANVASS Library (AID 1347401)
Outline: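 Quantitative HTS over an 11-point series was run in HEPES pH 7.3 with 50 mM NaCl, 200 uM DTT and 5 uM resazurin. Initial and 15-min resorufin fluorescence readings were taken.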

Measured: Potency

O=c1cc(-c2ccc(O)cc2)oc2c([C@@H]3OC(CO)[C@H](O)[C@@H](O)[C@H]3O)c(O)cc(O)c12 (stereo partly drawn)
active: [12] 1.3 nM
inactive: [1] | [2] | [3] | [4] | [5] | [6] | [7] | [8] | [9] | [10] | [11] | [13] | [14] | [15] | [16] | [17] | [18] | [19] | [20] | [21] | [22] | [23]
